PubChem BioAssay (NCI)
This is part of a sample that, as a whole, favours compounds with a hit. Of some 83,000 tested, about 20% had one in any assay.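 A percent growth of 40 corresponds to 60% growth inhibition; 0 means no net growth; -100 means all cells died. Active threshold: below 10.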 A number with no mark means an inactive call. Activity calls are given as the source filed them.

Assays:
Assay in all cases: NCI-60 one-dose screen, 48 h (100 = growth as untreated, 0 = no growth, -100 = all killed)
[1] = tested on: SR leukemia; conditions: 10 µM
[2] = tested on: RPMI-8226 leukemia; conditions: 10 µM
[3] = tested on: OVCAR-8 ovarian; conditions: 10 µM
[4] = tested on: OVCAR-5 ovarian; conditions: 10 µM
[5] = tested on: OVCAR-4 ovarian; conditions: 10 µM
[6] = tested on: SK-OV-3 ovarian; conditions: 10 µM
[7] = tested on: IGROV1 ovarian; conditions: 10 µM
[8] = tested on: OVCAR-3 ovarian; conditions: 10 µM
[9] = tested on: NCI/ADR-RES ovarian; conditions: 10 µM
[10] = tested on: T-47D breast; conditions: 10 µM
[11] = tested on: MDA-MB-435 melanoma; conditions: 10 µM
[12] = tested on: SW-620 colon; conditions: 10 µM
[13] = tested on: HCT-116 colon; conditions: 10 µM
[14] = tested on: HCC-2998 colon; conditions: 10 µM
[15] = tested on: KM12 colon; conditions: 10 µM
[16] = tested on: HS 578T breast; conditions: 10 µM
[17] = tested on: BT-549 breast; conditions: 10 µM
[18] = tested on: MCF7 breast; conditions: 10 µM unless noted

SMILES: CC1(c2ccccc2)NC(=O)NC1=O (centres undefined)
- growth [1]: 102%
- growth [2]: 105%
- growth [3]: 103%
- growth [4]: 109%
- growth [5]: 115%
- growth [6]: 107%
- growth [7]: 105%
- growth [8]: 121%
- growth [9]: 114%
- growth [10]: 109%
- growth [11]: 113%
- growth [12]: 115%
- growth [13]: 111%
- growth [14]: 102%
- growth [15]: 112%

SMILES: C=CCOC(=O)C(=O)OCC=C
- growth [1]: 82.1%
- growth [2]: 103%
- growth [3]: 101%
- growth [4]: 97.5%
- growth [5]: 110%
- growth [6]: 105%
- growth [8]: 118%
- growth [16]: 130%
- growth [9]: 117%
- growth [10]: 93.9%
- growth [17]: 101%
- growth [11]: 120%
- growth [12]: 103%
- growth [18]: 101%
- growth [13]: 101%
- growth [14]: 107%
- growth [15]: 102%

SMILES: Cc1ccc(C(=O)c2ccccc2)c(C)c1
- growth [1]: 127%
- growth [2]: 98%
- growth [3]: 109%
- growth [4]: 95.3%
- growth [5]: 103%
- growth [6]: 99.2%
- growth [7]: 101%
- growth [8]: 112%
- growth [10]: 96.4%
- growth [17]: 99.6%
- growth [11]: 118%
- growth [12]: 98.7%
- growth [18]: 101%
- growth [13]: 94.8%
- growth [15]: 107%

SMILES: CCC(=O)Oc1ccc(OC)cc1
- growth [1]: 92.6%
- growth [2]: 128%
- growth [3]: 108%
- growth [4]: 102%
- growth [5]: 114%
- growth [6]: 101%
- growth [7]: 93.1%
- growth [8]: 103%
- growth [9]: 106%
- growth [10]: 101%
- growth [11]: 106%
- growth [12]: 102%
- growth [18]: 102%
- growth [13]: 107%
- growth [14]: 114%
- growth [15]: 106%

SMILES: O/N=C/c1ccc(O)cc1O
- growth [1]: 110%
- growth [2]: 94.8%
- growth [3]: 94.1%
- growth [4]: 94.7%
- growth [5]: 109%
- growth [6]: 103%
- growth [7]: 117%
- growth [8]: 112%
- growth [9]: 104%
- growth [10]: 94%
- growth [17]: 103%
- growth [11]: 107%
- growth [12]: 102%
- growth [18]: 98.6%
- growth [13]: 114%
- growth [15]: 99%

SMILES: O=C(/C=C/C(=O)c1ccccc1)c1ccccc1
- growth [1]: 71.3%
- growth [2]: 80.8%
- growth [3]: 110%
- growth [4]: 115%
- growth [5]: 108%
- growth [6]: 115%
- growth [7]: 113%
- growth [8]: 102%
- growth [9]: 114%
- growth [10]: 92.4%
- growth [11]: 100%
- growth [18]: 75.2%
- growth [14]: 107%
- growth [15]: 111%

SMILES: COC(=O)/C=C/C(=O)NC(N)=O
- growth [1]: 95.9%
- growth [2]: 103%
- growth [3]: 99.5%
- growth [4]: 98.3%
- growth [5]: 98.5%
- growth [6]: 96.2%
- growth [8]: 107%
- growth [16]: 107%
- growth [9]: 109%
- growth [10]: 95.3%
- growth [17]: 99.4%
- growth [11]: 99%
- growth [12]: 103%
- growth [18]: 94.8%
- growth [13]: 103%
- growth [14]: 122%
- growth [15]: 102%

SMILES: CCOc1ccc(Br)cc1/C=N\N=C\c1cc(Br)ccc1OCC
- growth [1]: 92.4%
- growth [2]: 95.5%
- growth [3]: 95.6%
- growth [4]: 107%
- growth [5]: 113%
- growth [6]: 117%
- growth [7]: 103%
- growth [16]: 143%
- growth [9]: 120%
- growth [10]: 93%
- growth [17]: 108%
- growth [11]: 103%
- growth [12]: 101%
- growth [18]: 101%
- growth [13]: 97.8%
- growth [15]: 94.2%

SMILES: CSC(=N\N=C\c1ccc(N(C)C)cc1)/N=C/N(C)C
- growth [1]: 99%
- growth [2]: 92.3%
- growth [3]: 102%
- growth [4]: 95.5%
- growth [5]: 107%
- growth [6]: 106%
- growth [7]: 105%
- growth [16]: 90.1%
- growth [9]: 119%
- growth [10]: 94.9%
- growth [17]: 113%
- growth [11]: 102%
- growth [12]: 83.8%
- growth [18]: 97%
- growth [13]: 102%
- growth [14]: 108%
- growth [15]: 110%

SMILES: N#Cc1ccc(OC(=O)Nc2ccc(Cl)c(Cl)c2)cc1
- growth [1]: 39.4%
- growth [2]: 5.09% (active)
- growth [3]: 59%
- growth [4]: 91.6%
- growth [5]: 66.7%
- growth [6]: 107%
- growth [7]: 64.4%
- growth [16]: 103%
- growth [9]: 65.5%
- growth [10]: 27.9%
- growth [17]: 93.3%
- growth [11]: 99.3%
- growth [12]: 96.2%
- growth [18]: 44.5%
- growth [13]: 50%
- growth [14]: 87.1%
- growth [15]: 42.9%

SMILES: CCOc1ccc(I)cc1
- growth [1]: 114%
- growth [2]: 131%
- growth [3]: 96.7%
- growth [4]: 94%
- growth [5]: 109%
- growth [6]: 110%
- growth [7]: 117%
- growth [16]: 111%
- growth [9]: 101%
- growth [10]: 114%
- growth [17]: 116%
- growth [11]: 112%
- growth [12]: 105%
- growth [18]: 98.2%
- growth [13]: 102%
- growth [14]: 106%

SMILES: N#CSc1cc(S(N)(=O)=O)ccc1N
- growth [1]: 116%
- growth [2]: 109%
- growth [3]: 102%
- growth [4]: 107%
- growth [5]: 108%
- growth [6]: 108%
- growth [7]: 106%
- growth [8]: 113%
- growth [9]: 108%
- growth [10]: 104%
- growth [17]: 98.6%
- growth [11]: 120%
- growth [12]: 107%
- growth [18]: 94.5%
- growth [13]: 102%
- growth [15]: 107%

SMILES: CCCOC(=O)C(O)c1ccccc1 (centres undefined)
- growth [1]: 107%
- growth [2]: 118%
- growth [3]: 114%
- growth [4]: 94.9%
- growth [5]: 119%
- growth [6]: 107%
- growth [8]: 106%
- growth [9]: 109%
- growth [10]: 104%
- growth [17]: 103%
- growth [11]: 111%
- growth [12]: 102%
- growth [18]: 98.3%
- growth [13]: 97.8%
- growth [14]: 110%
- growth [15]: 101%

SMILES: CC1CCCCN1C(=S)Nc1ccc(S(=O)(=O)N2CCCCC2)cc1 (centres undefined)
- growth [1]: 81.1%
- growth [2]: 74.7%
- growth [3]: 106%
- growth [4]: 100%
- growth [5]: 90.4%
- growth [7]: 138%
- growth [8]: 97.7%
- growth [16]: 88.9%
- growth [9]: 107%
- growth [17]: 93.4%
- growth [11]: 96.3%
- growth [12]: 93.2%
- growth [18]: 102%
- growth [13]: 91.5%
- growth [14]: 112%

SMILES: CC1=CC(C)(C)NC(=S)N1c1ccc(S(=O)(=O)O)c2cccc(S(=O)(=O)O)c12
- growth [1]: 109%
- growth [2]: 113%
- growth [3]: 114%
- growth [4]: 105%
- growth [5]: 117%
- growth [7]: 95.9%
- growth [8]: 99.9%
- growth [16]: 92.8%
- growth [9]: 110%
- growth [10]: 106%
- growth [11]: 106%
- growth [12]: 95.2%
- growth [18]: 108%
- growth [14]: 108%
- growth [15]: 94.6%

SMILES: CC(=O)OCC1CCCO1 (centres undefined)
- growth [1]: 102%
- growth [2]: 119%
- growth [3]: 110%
- growth [4]: 110%
- growth [5]: 102%
- growth [6]: 92%
- growth [8]: 114%
- growth [9]: 105%
- growth [10]: 93.1%
- growth [17]: 107%
- growth [11]: 100%
- growth [12]: 87.3%
- growth [18]: 94.2%
- growth [14]: 84.8%
- growth [15]: 102%

SMILES: CNc1nc(NC)c2cn[nH]c2n1
- growth [1]: 96.7%
- growth [2]: 99.2%
- growth [3]: 111%
- growth [4]: 106%
- growth [5]: 108%
- growth [7]: 109%
- growth [8]: 114%
- growth [16]: 101%
- growth [10]: 101%
- growth [17]: 103%
- growth [11]: 111%
- growth [12]: 106%
- growth [18]: 97.3%
- growth [13]: 99.4%
- growth [15]: 105%

SMILES: CC1(C(N)=O)CCC(C(=O)O)C1(C)C (centres undefined)
- growth [1]: 111%
- growth [2]: 100%
- growth [3]: 105%
- growth [4]: 98.2%
- growth [5]: 102%
- growth [6]: 94.4%
- growth [8]: 119%
- growth [16]: 105%
- growth [9]: 110%
- growth [10]: 91.3%
- growth [17]: 99.7%
- growth [11]: 97.4%
- growth [12]: 111%
- growth [18]: 88.4%
- growth [13]: 99.7%
- growth [14]: 99.4%
- growth [15]: 111%

SMILES: COC(=O)Nc1cccc(Cl)c1OC
- growth [1]: 101%
- growth [2]: 99.3%
- growth [3]: 106%
- growth [4]: 92.6%
- growth [5]: 111%
- growth [6]: 116%
- growth [8]: 111%
- growth [16]: 95.4%
- growth [9]: 110%
- growth [10]: 104%
- growth [17]: 111%
- growth [11]: 101%
- growth [12]: 71.7%
- growth [18]: 104%
- growth [13]: 107%
- growth [14]: 104%
- growth [15]: 111%

SMILES: CC(=O)Cc1ccc(-c2ccccc2)cc1
- growth [1]: 102%
- growth [2]: 97.5%
- growth [3]: 104%
- growth [4]: 112%
- growth [5]: 109%
- growth [6]: 108%
- growth [8]: 113%
- growth [16]: 99.4%
- growth [9]: 103%
- growth [10]: 97.6%
- growth [17]: 109%
- growth [11]: 114%
- growth [12]: 108%
- growth [18]: 93.3%
- growth [14]: 101%
- growth [15]: 101%

SMILES: CCCCCCCCOC(=O)c1ccccn1
- growth [1]: 125%
- growth [2]: 101%
- growth [3]: 103%
- growth [4]: 95%
- growth [5]: 104%
- growth [6]: 95.2%
- growth [8]: 110%
- growth [16]: 106%
- growth [9]: 98.8%
- growth [10]: 96.4%
- growth [17]: 94.5%
- growth [11]: 116%
- growth [12]: 98.3%
- growth [18]: 96.2%
- growth [13]: 94.2%
- growth [15]: 103%
